The values below come from PubChem BioAssay (NCATS).

Records with an inconclusive call do not appear. Activity calls are given as the source filed them. Unless noted, the call rests on the fitted dose curve; in most records, active means well fitted curve in either direction with a large enough effect (not every such curve was filed as active); inconclusive means small, poorly fitted or top-dose-only effect, or another doubt; inactive means flat fitted curve, though single readings scatter.

The nature of assay [1]: AP1 Signaling Pathway (AID 357).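 Further: ME-180 reporter cells stimulated with EGF at its EC50 level; on the % scale 0 is the no-effect control and ±100 the full control effect.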 In a few lines: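 A ratiometric CCF4 readout (405 nm excitation; 460 and 530 nm emission) quantified AP-1-driven beta-lactamase in ME-180 cells after 5 h with compound and EC50 EGF; AC50 values were derived for activators and inhibitors.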
Assay [2] is described as follows: NFAT Signaling Pathway (AID 444).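 Further: carbachol stimulus at about its EC50 of 1 µM final; on the % scale 0 is the no-effect control and ±100 the full control effect.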 As to conditions: Jurkat NFAT-bla M1, carbachol, beta-lactamase ratio, 5 h; at 17.2 µM (top of the series) unless noted. Summed up:
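Jurkat cells carrying an NFAT-driven β-lactamase reporter and co-transfected muscarinic M1 receptor were treated with compound plus carbachol (1 uM final, an EC50 level) for 5 h at 37 °C. CCF4 loading followed for 1 h at RT; 460/530 nm ratio gave %activity.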

Assay [3] in a line: Stat Signaling Pathway (AID 446).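 Further: ME-180 cervical cancer cells given 40 pM IL-6 alongside compound; SIE-controlled beta-lactamase reporter measured as 460/530 nm FRET emission ratio; on the % scale 0 is the no-effect control and ±100 the full control effect.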 In a few lines: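 Overnight-plated ME-180 cells bearing a STAT Inducible Element beta-lactamase reporter; 5 h co-exposure to compound and 40 pM IL-6; values normalized to 300 pM IL-6 and 125 nM JAK inhibitor controls.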
Assay [4] deals with Glucocorticoid receptor (Homo sapiens) (UniProt P04150). The assay is described as follows: GR-EFC Redistribution (AID 451; calls by dose curve; further: potency means the concentration at half of the fitted maximal effect). The settings on record: CHO-K1 GR-EFC translocation, beta-gal luminescence, 2 h. Summed up:
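CHO-K1 cells stably expressing nuclear-localized β-gal enzyme acceptor and GR fused C-terminally to the enzyme donor fragment; ligand-driven nuclear translocation restores β-gal by complementation. Compounds titrated up to 46 uM final, 2 h at 37 °C; luminescence read.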

For assay [5], the target named is Mitogen-activated protein kinase 10 (Mus musculus) (UniProt Q61831). The experiment in a line: JNK3 AlphaScreen Assay (AID 530).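 Further: kinase came from lysate of stimulated human HepG2 cells; signal reports phosphorylation of biotinylated GST-cJun 1-79 at Ser73 with 10 µM ATP; on the % scale 0 is the no-effect control and ±100 the full control effect.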 In a few lines:
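Phosphorylation of biotinylated GST-cJun(1-79) at Ser73 is measured by AlphaScreen proximity luminescence. Enzyme is JNK3 in HepG2 lysates activated with interleukin-1beta and tumor necrosis factor alpha; ATP is 10 uM final.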
Background: Alpha assays give light when donor and acceptor beads are brought close together.

Assay [6] concerns the target 3',5'-cyclic-AMP phosphodiesterase 4B (Homo sapiens) (UniProt Q07343). The experiment in a line: qHTS Assay for Inhibitors of PDE-IV (AID 607; active means well fitted activation curve with a large enough effect in the main read-out, with a control signal flat, not every such curve was filed as active; further: % of control where 0% means no effect). In a few lines: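 Live HEK293 cells with a modified cyclic nucleotide-gated (CNG) channel report intracellular cAMP via membrane-potential dye fluorescence (ex 535/em 590 nm). Endogenous PDE-IV was targeted. Compounds were tested at up to 22.9 uM final; RO 20-1724 100 uM served as control.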
For orientation: Quantitative high-throughput screening tests each substance at several concentrations.

Assay [7] can be described thus: qHTS Assay for Lipid Storage Modulators (AID 1519; calls by dose curve). The settings on record: Drosophila S3 cells, BODIPY lipid droplet/cell ratio, laser cytometry, cells loaded with oleic acid; for activity change, negative = inhibition: at 25.7 µM (top of the series). In a few lines:
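Cells seeded at 5,000 per well were treated with compounds over a concentration series and loaded with oleic acid (400 uM, as added). Lipid droplet fluorescence (488 nm excitation, 500-530 nm channel) was read by laser-scanning cytometry and normalized to 20 uM Triacsin C.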

Assay [8] has as its target ATP-dependent 6-phosphofructokinase (Trypanosoma brucei brucei) (UniProt O15648). The assay is described as follows: qHTS Assay to Find Inhibitors of T. brucei phosphofructokinase: hit validation (AID 492961; active means well fitted curve in the direction sought with a large enough effect; an effect the other way counts as inactive or inconclusive). Summed up:
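Reaction: 0.1 M triethanolamine pH 8.0, 5 mM MgCl2, F6P 0.5 mM, ATP 0.1 mM, PFK 1.25 nM, 45 min RT. Read-out: ADP-Glo luminescence. Analysis: concentration-response fits, classed by r2 and efficacy.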

The target in assay [9] is Ubiquitin carboxyl-terminal hydrolase 1 (Homo sapiens) (UniProt O94782). The experiment in a line: Inhibitors of USP1/UAF1: Pilot qHTS (AID 504865; active means well fitted curve in the direction sought with a large enough effect; an effect the other way counts as inactive or inconclusive;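 further: rhodamine fluorescence freed from ubiquitin-rhodamine substrate followed over time; top concentration of the series differs between compounds; on the % scale 0 is the no-effect control and ±100 the full control effect; nearly all actives have a fitted effect of over 35% in size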). In a few lines: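 Kinetic fluorescence assay: 1nM USP1/UAF1, 15 min compound preincubation, then 150nM Ub-Rho; 480/540 nm.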
Assay [10] concerns the target Luciferin 4-monooxygenase (Photinus pyralis) (UniProt P08659). The experiment in a line: Biochemical firefly luciferase enzyme assay for NPC (AID 624030; active means well fitted curve in the direction sought with a large enough effect; an effect the other way counts as inactive or inconclusive;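 further: purified P. pyralis luciferase at 10 nM with luciferin and ATP substrate; 0% = DMSO and -100% = full luciferase inhibition by PTC124 control; nearly all actives have a fitted effect of over 70% in size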). Summed up: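 Counter-screen for direct inhibition of the luciferase enzyme by approved-drug library compounds, run at 10 nM enzyme in 50 mM Tris acetate (final). Luminescence was read within 5 min of enzyme-buffer addition and normalized to PTC124 versus DMSO (0%).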

Assay [11] can be described thus: qHTS profiling for inhibitors of Plasmodium falciparum proliferation (AID 504749; active means well fitted curve in the direction sought with a large enough effect; an effect the other way counts as inactive or inconclusive;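 further: 0% = DMSO vehicle and full inhibition = artemisinin control; nearly all actives have a fitted effect of over 60% in size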). The settings on record: P. falciparum in erythrocytes, SYBR Green DNA, 72 h, at 12.8 µM (top of the series). In a few lines: (§1)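 Quantitative HTS: compounds pinned into medium, infected erythrocytes added (0.3% parasitemia, 2.5% hematocrit), 72 h culture at 37 C under 5% CO2. Saponin/Triton lysis with SYBR Green I, overnight RT, then fluorescence read.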

Another assay deals with C2A. The assay is described as above. The settings on record: P. falciparum in erythrocytes, SYBR Green DNA, 72 h; series mostly up to 12.8 µM. Summed up: as §1
For the next assay, the system named is CP217. The description is as above. The settings on record: P. falciparum in erythrocytes, SYBR Green DNA, 72 h; series mostly up to 12.8 µM. Summed up: as §1
The test system of a further assay is CP238. Described as above. The settings on record: P. falciparum in erythrocytes, SYBR Green DNA, 72 h; series mostly up to 12.8 µM. In a few lines: as §1
The test system of a further assay is CP250. Described as above. The settings on record: P. falciparum in erythrocytes, SYBR Green DNA, 72 h; series mostly up to 12.8 µM. Summed up: as §1
A further assay concerns CP252. Described as above. As to conditions: P. falciparum in erythrocytes, SYBR Green DNA, 72 h; series mostly up to 12.8 µM. In a few lines:
as §1

The next assay deals with FAB9. The assay is described as above. As to conditions: P. falciparum in erythrocytes, SYBR Green DNA, 72 h; series mostly up to 12.8 µM. In a few lines: as §1
The next assay relates to SC27B. Described as above. As to conditions: P. falciparum in erythrocytes, SYBR Green DNA, 72 h; series mostly up to 12.8 µM. In a few lines: as §1
Another assay relates to HB3. The assay is described as above. As to conditions: P. falciparum in erythrocytes, SYBR Green DNA, 72 h; series mostly up to 12.8 µM. Summed up:
as §1

Assay [12] deals with Glucocorticoid receptor (Homo sapiens) (UniProt P04150). The experiment in a line: GR-GFP Redistribution (AID 450;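 active means compounds whose dose series gives a full or clear partial fitted curve of increased nuclear translocation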; further: potency means the concentration at half of the fitted maximal effect). The settings on record: U2OS GR-GFP nuclear translocation, laser cytometry, 2 h.
The mark [13] stands for this setting: measured here: cell count channel max response.
Where [14] appears, read: measured here: lipid channel max response.

Chain of Ubiquitin carboxyl-terminal hydrolase 1 (Homo sapiens) (O94782 whole entry, looked up): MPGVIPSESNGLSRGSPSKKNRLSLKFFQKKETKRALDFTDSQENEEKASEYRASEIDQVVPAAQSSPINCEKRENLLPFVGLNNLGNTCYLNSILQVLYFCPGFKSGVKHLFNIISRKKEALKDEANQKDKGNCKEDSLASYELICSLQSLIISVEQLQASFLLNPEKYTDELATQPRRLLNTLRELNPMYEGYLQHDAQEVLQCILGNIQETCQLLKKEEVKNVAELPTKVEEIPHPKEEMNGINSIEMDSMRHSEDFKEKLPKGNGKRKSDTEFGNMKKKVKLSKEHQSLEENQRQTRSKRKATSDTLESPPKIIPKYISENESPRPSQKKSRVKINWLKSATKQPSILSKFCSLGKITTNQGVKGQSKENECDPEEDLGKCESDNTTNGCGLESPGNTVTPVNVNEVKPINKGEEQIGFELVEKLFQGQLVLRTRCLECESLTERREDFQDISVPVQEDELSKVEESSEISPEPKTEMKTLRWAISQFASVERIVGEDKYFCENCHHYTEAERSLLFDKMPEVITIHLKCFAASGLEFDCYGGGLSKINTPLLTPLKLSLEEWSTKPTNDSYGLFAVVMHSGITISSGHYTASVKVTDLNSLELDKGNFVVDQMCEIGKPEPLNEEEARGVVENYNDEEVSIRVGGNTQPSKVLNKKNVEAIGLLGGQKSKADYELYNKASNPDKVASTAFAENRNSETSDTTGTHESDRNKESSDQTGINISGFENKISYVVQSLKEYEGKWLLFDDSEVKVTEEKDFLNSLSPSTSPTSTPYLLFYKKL
Chain of Glucocorticoid receptor (Homo sapiens) (P04150 whole entry, looked up, the tested form may be a part): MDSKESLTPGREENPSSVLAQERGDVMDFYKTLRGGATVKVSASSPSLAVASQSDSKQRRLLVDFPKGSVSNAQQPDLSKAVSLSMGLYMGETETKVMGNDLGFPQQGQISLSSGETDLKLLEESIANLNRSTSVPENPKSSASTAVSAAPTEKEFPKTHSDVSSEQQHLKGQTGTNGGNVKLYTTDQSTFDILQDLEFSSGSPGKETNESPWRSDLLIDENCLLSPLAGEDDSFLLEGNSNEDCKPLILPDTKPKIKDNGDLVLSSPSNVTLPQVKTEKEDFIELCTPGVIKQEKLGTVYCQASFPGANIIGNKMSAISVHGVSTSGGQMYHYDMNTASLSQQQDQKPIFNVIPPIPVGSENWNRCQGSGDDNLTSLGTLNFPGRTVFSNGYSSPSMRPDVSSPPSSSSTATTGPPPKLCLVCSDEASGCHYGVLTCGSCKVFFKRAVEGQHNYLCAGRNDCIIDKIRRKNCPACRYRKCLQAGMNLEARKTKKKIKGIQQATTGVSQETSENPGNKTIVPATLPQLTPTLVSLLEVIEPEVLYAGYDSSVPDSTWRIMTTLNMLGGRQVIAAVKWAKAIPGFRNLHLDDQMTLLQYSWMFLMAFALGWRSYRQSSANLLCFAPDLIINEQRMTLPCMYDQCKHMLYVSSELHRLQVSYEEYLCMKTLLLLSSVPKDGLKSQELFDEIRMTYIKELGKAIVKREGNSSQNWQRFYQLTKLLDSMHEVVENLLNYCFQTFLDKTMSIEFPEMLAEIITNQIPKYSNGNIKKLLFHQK
Chain of 3',5'-cyclic-AMP phosphodiesterase 4B (Homo sapiens) (Q07343 whole entry, looked up): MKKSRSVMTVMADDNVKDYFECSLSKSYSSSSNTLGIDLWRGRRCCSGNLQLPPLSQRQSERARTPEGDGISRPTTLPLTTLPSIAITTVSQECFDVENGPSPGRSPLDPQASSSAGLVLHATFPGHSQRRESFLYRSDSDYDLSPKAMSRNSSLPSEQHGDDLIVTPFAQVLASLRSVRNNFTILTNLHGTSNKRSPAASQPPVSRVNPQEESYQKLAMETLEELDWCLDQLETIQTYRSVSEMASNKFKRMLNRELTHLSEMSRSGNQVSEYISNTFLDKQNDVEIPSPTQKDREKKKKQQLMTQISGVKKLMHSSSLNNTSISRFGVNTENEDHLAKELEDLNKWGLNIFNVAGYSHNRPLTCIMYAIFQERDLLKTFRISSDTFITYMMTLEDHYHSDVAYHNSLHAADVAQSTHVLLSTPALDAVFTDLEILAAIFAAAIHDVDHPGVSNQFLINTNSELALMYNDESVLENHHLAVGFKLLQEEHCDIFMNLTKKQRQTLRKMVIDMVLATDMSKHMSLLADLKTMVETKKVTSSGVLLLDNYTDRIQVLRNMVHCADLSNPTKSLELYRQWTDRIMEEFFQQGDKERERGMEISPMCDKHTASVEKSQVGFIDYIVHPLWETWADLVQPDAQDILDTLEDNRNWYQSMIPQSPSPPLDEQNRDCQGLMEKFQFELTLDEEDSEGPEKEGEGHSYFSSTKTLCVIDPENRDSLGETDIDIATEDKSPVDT
Chain of ATP-dependent 6-phosphofructokinase (Trypanosoma brucei brucei) (O15648 whole entry, looked up): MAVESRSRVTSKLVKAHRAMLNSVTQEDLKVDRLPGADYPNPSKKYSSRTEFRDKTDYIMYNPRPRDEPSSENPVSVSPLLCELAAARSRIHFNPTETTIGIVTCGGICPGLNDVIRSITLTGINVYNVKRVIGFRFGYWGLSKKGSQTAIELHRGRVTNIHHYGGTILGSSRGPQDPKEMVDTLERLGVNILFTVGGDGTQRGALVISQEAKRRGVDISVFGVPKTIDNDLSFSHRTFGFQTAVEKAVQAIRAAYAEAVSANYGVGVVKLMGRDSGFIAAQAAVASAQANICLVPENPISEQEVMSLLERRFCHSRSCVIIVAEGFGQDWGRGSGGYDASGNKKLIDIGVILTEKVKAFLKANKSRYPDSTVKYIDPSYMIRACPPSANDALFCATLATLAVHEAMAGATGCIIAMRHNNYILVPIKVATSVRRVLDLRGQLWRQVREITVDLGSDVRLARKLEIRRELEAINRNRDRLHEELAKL
Chain of Luciferin 4-monooxygenase (Photinus pyralis) (P08659 whole entry, looked up): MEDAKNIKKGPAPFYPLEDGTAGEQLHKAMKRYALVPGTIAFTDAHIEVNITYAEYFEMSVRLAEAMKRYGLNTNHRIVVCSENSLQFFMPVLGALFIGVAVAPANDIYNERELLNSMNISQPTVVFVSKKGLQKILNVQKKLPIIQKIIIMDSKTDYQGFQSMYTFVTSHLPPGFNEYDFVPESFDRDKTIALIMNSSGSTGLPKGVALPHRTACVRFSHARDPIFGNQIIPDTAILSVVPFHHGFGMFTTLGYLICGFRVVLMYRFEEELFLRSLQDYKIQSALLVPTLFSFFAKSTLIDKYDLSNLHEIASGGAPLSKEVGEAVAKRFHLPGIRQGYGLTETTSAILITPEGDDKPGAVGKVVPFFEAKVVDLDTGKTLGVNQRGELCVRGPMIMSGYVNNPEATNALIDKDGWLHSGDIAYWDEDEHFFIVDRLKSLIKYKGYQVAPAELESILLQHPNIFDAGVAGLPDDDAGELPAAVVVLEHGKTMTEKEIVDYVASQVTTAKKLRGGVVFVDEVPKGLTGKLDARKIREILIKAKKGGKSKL

On to `CCCCC[C@H](O)/C=C\[C@@H]1[C@H](O)CC(=O)[C@@H]1CCCCCCC(=O)O`, for which the outcome in assay [1], in [3], in assay [6] and in assay [8] was inactive. For the same molecule, the figures for the activity change, negative = inhibition in [2] and in assay [7] were -1.09% (inactive) and -3.38% (inactive), respectively. Also, the Potency in assay [4] is > 20.6 µM (inactive). Also, the Potency entry (in assay [5]; in assay [9]; in assay [10]; in the assay with C2A; in the assay with CP217; in the assay on CP238) was “inactive” throughout. Also, the Potency entry in the assay with CP250, in the assay on CP252, in the assay on FAB9 and in the assay with SC27B was “inactive” each time. Also, the max response in assay [7] (setting [13]) was -5.83%; in assay [7] (setting [14]), -11.1%. Moreover, the activity, negative = inhibition in [11] (parasite line A) was 8.32% (inactive); in assay [11] (parasite line B) it was 1.76% (inactive).

Turning to `C[C@H](CCC(=O)O)[C@H]1CC[C@@H]2[C@@H]3[C@@H](O)C[C@H]4C[C@@H](O)CC[C@@]4(C)[C@H]3CC[C@@]21C`, the result in [1], in assay [3], in assay [6] and in [8] was inactive. For the same molecule, the activity change, negative = inhibition in assay [2] was 14.2% (inactive); in assay [7], -0.554% (inactive). In addition, the Potency result (in assay [5]; in [9]; in assay [10]; with C2A; with CP217; with CP238) was “inactive” in each case. The Potency result in the assay on CP250, in the assay with CP252, in the assay on FAB9 and in the assay on HB3 was “inactive” throughout. Also, the figures for the max response in [7] (setting [13]) and in [7] (setting [14]) were -2.48% and -0.386%, respectively.

As to `N[C@H](Cc1cc(I)c(Oc2ccc(O)c(I)c2)c(I)c1)C(=O)O`, the result in [1], in assay [3] and in assay [6] was inactive. Further, the activity change, negative = inhibition was -4.32% (inactive) in assay [2] and -1.62% (inactive) in [7]. Also, the Potency in assay [12] and in [4] was > 20.6 µM (inactive) each time. Further, in assay [5], the Potency entry is “inactive”. The max response was 8.52% in assay [7] (setting [13]) and 3.42% in assay [7] (setting [14]).

For the molecule `C=C1CC23C[C@H]4[C@@H]5[C@@]6(C)C[C@H](OC(=O)c7ccccc7)[C@@H](OC(C)=O)[C@]57[C@@H]2[C@@H](OC(C)=O)[C@H]1[C@@H](O)[C@H]3[C@H]7N4C6`, the result in assay [1] and in assay [3] was inactive. The activity change, negative = inhibition is -10.3% (inactive) in assay [2] and -1.43% (inactive) in assay [7]. In addition, the Potency in assay [4] was > 20.6 µM (inactive). Further, in [5], the Potency result is “inactive”. For the same molecule, the max response in assay [7] (setting [13]) is -3.09%; in assay [7] (setting [14]), -1.64%.

As for `S=C(NC1CCCCC1)N1CCC([C@H]2C=NC=N2)CC1`, the molecule was called inactive in [1], in assay [3] and in [6]. In addition, the activity change, negative = inhibition was -11% (inactive) in assay [2] and 2.27% (inactive) in assay [7]. Moreover, the Potency in assay [12] and in assay [4] was > 20.6 µM (inactive) each time. For the same molecule, the Potency entry in assay [5] and in assay [9] was “inactive” in each case. The max response in assay [7] (setting [13]) is -0.275%; in assay [7] (setting [14]) it was 2.69%.

As to `CC1=CC(=O)C2=C(C)CC[C@@H]3[C@@H](OC(=O)[C@H]3C)[C@H]12`, the call in [1], in [3] and in [6] was inactive. Also, the activity change, negative = inhibition in assay [2] was -23.2% (inactive); in [7], 0.93% (inactive). Further, the Potency in assay [12] and in [4] was > 20.6 µM (inactive) each time. Moreover, the Potency result in assay [5] and in assay [9] was “inactive” in each case. The values for the max response in assay [7] (setting [13]) and in [7] (setting [14]) were -15.8% and -14.8%, respectively.
